Measurements: the supplement of paper PMC10849652
The full data set covers some 8,800 targets. This sample favours those with a hit. About 0.5% of all pairs of compound and target were hits. Unmarked numbers belong to inactive results.

Columns and labels:
Test in all cases: log2 fold change, soluble protein after heating vs DMSO (PISA); higher = thermal stabilisation; K562 lysate, 10 uM; active = over 0.2 and 3.5 SD of the protein, either way, in both replicates (recomputed)
[1] = compound: C=CC(=O)N1CCC[C@@H](n2nc(-c3ccc(Oc4ccccc4)cc3)c3c(N)ncnc32)C1 [ibrutinib]
In short: (§1)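 Values give the log-two fold change in thermal stability against solvent controls, from duplicates. Crude K562 extract at 1 mg/mL protein, made by dounce homogenisation in PBS pH 7.4 with 1 mM MgCl2, was treated with 10 μM compound for 30 min. After 3 min heating across 48°C-58°C, aliquots were pooled, adjusted to 0.5% NP-40 at 4°C and centrifuged at 21,000xg for 90 min. The supernatant was measured by TMTpro 16plex LC-MS/MS with channel sums equalised.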

[2] = compound: CC(=O)c1cnc2ccc(-c3cc(Cl)c(O)c(Cl)c3)nc2c1N[C@H]1CC[C@H](CN(C)C)CC1
In short: as §1

[3] = compound: CC(C)(C)Cn1c(N)nc2ccc(-c3[nH]c(C(C)(C)C)nc3-c3ccc(F)cc3)nc21 [ralimetinib]
In short: as §1

[4] = compound: CC(C)(O)CC(=O)NCCn1ccc2ncnc(Nc3ccc(Oc4cccc(C(F)(F)F)c4)c(Cl)c3)c21
In short: as §1

[5] = compound: CC(C)C1=C2N=C(C=C(N2N=C1)NCC3=CC=CC=C3)NCCCCCCN
In short: as §1

[6] = compound: CC1=C(C(CC(=O)N1)C2=CC=C(C=C2)C(F)(F)F)C(=O)NC3=C(C=C4C(=C3)C=NN4)F
In short: as §1

[7] = compound: CC1=C(C2=C(C=C1)C(=O)C3=CC=CC=C3N2CCCN)C
In short: as §1

[8] = compound: CC1=C(C=C(C=C1)NC(=O)C2=CC(=CC=C2)C(C)(C)C#N)NC3=CC4=C(C=C3)N=CN(C4=O)C
In short: as §1

[9] = compound: CC1=C(C=C(C=C1)NC(=O)C2=CC(=CC=C2)N(C)C)NC(=O)C3=CC=C(C=C3)O
In short: as §1

[10] = compound: CC1=CC=C(C=C1)SC2=C3C=C(SC3=CN=C2)C(=O)N
In short: as §1

[11] = compound: CCCS(=O)(=O)Nc1ccc(F)c(C(=O)c2c[nH]c3ncc(-c4ccc(Cl)cc4)cc23)c1F [vemurafenib]
In short: as §1

[12] = compound: CCCS(=O)(=O)Nc1ccc(F)c(C(=O)c2c[nH]c3ncc(Cl)cc23)c1F
In short: as §1

[13] = compound: CCN(CCCOc1ccc2c(Nc3cc(CC(=O)Nc4cccc(F)c4)[nH]n3)ncnc2c1)CCOP(=O)(O)O [barasertib]
In short: as §1

[14] = compound: CC[C@@H]1C(=O)N(C)c2cnc(Nc3ccc(C(=O)NC4CCN(C)CC4)cc3OC)nc2N1C1CCCC1
In short: as §1

[15] = compound: CC[C@@H]1C(=O)N(C)c2cnc(Nc3ccc(C(=O)N[C@H]4CC[C@H](N5CCN(CC6CC6)CC5)CC4)cc3OC)nc2N1C(C)C [volasertib]
In short: as §1

[16] = compound: CCn1c(C(=O)N(C2CC2)C2CC2)cc2c3c(ncn3C)c(Nc3cc(C)n(C)n3)nc21
In short: as §1

[17] = compound: CCn1cc(-c2ccnc3[nH]c(-c4cccc(CN(C)C)c4)cc23)c(-c2ccc(NC(=O)N(C)C)cc2)n1
In short: as §1

[18] = compound: CN1CCC(CNc2ccc3ncc(-c4cccc(OC(F)(F)F)c4)n3n2)CC1
In short: as §1

[19] = compound: CN1CCN(CCOc2cc(OC3CCOCC3)c3c(Nc4c(Cl)ccc5c4OCO5)ncnc3c2)CC1 [saracatinib]
In short: as §1

[20] = compound: CN1CCN(c2nc(C3=C(c4c[nH]c5ccccc45)C(=O)NC3=O)c3ccccc3n2)CC1 [sotrastaurin]
In short: as §1

Chain of UniProt P06753 (P06753 whole entry, looked up): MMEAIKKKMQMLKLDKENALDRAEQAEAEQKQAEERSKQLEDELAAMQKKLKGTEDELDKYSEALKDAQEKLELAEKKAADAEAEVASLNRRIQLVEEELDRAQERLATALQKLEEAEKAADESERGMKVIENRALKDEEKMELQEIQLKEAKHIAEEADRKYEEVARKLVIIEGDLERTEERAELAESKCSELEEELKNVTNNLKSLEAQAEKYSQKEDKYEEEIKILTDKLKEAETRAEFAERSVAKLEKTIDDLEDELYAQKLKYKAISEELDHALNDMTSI
Chain of UniProt Q9UBB9 (Q9UBB9 whole entry, looked up): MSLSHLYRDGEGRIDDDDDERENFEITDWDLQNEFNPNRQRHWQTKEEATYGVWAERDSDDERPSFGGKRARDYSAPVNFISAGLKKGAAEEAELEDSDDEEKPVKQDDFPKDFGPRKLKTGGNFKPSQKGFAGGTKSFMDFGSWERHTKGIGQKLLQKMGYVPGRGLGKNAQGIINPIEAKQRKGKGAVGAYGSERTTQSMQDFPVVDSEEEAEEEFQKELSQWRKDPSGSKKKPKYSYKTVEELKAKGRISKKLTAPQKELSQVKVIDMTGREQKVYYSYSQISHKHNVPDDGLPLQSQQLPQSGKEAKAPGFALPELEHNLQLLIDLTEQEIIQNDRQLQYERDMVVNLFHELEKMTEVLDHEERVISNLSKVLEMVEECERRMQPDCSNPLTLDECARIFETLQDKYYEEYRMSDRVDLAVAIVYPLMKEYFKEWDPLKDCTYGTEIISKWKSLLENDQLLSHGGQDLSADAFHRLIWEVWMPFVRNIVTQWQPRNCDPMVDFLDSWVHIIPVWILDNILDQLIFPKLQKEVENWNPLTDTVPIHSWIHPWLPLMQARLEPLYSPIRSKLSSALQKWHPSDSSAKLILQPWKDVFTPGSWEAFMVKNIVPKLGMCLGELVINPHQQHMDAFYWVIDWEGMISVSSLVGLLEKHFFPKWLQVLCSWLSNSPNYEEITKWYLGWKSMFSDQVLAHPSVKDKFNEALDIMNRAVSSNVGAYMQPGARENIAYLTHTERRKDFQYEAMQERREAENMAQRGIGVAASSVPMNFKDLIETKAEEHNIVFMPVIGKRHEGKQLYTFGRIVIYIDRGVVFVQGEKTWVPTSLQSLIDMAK
Chain of UniProt Q9UKI8 (Q9UKI8 whole entry, looked up): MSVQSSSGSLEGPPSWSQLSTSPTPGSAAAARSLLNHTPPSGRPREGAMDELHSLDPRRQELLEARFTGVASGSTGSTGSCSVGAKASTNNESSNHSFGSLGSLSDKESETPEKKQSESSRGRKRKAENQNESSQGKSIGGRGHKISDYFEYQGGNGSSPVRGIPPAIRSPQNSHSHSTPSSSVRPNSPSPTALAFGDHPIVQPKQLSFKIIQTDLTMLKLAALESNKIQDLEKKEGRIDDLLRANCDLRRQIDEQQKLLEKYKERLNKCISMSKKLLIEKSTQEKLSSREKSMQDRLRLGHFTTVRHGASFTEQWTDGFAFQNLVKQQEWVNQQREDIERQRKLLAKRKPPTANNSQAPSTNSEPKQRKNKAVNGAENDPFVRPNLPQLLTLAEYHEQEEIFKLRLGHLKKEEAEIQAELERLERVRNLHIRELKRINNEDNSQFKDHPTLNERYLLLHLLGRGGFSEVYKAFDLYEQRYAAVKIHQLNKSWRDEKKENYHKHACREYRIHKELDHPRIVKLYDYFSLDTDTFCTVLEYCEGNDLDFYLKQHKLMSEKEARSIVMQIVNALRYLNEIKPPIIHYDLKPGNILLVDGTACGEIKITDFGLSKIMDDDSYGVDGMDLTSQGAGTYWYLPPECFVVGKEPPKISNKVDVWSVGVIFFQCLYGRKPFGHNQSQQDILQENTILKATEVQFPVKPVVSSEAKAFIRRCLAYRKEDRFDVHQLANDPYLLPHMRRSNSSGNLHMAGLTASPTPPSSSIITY
Chain of UniProt Q9H892 (Q9H892 whole entry, looked up): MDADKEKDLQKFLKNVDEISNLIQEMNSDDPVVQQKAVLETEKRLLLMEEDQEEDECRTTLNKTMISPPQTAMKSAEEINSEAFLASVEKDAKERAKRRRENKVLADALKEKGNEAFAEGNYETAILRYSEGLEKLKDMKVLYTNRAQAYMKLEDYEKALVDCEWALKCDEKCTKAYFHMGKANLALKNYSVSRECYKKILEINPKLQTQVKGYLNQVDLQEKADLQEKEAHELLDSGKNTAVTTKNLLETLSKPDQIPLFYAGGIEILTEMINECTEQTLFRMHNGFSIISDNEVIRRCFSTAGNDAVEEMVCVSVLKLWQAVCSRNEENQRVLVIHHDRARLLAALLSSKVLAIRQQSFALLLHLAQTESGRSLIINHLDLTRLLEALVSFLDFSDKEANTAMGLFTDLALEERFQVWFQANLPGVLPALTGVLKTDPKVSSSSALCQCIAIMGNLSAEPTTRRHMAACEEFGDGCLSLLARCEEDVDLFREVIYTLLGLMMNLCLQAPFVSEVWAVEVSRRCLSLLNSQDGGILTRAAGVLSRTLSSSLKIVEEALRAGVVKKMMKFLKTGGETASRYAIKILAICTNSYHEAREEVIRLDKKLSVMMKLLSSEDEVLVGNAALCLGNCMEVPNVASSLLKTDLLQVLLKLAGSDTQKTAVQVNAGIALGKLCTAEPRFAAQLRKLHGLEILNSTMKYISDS
Chain of UniProt O60704 (O60704 whole entry, looked up): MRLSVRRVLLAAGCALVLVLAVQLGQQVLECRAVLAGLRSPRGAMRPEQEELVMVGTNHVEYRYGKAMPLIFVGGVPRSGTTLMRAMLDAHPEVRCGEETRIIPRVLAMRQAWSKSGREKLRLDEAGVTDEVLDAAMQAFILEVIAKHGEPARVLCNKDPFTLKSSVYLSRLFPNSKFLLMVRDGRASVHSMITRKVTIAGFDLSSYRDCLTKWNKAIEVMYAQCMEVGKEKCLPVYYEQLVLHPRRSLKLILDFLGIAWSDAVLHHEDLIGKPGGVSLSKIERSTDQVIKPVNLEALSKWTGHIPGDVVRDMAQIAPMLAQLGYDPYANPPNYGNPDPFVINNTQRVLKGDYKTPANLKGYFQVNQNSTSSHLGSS
Chain of UniProt Q8N0Z6 (Q8N0Z6 whole entry, looked up): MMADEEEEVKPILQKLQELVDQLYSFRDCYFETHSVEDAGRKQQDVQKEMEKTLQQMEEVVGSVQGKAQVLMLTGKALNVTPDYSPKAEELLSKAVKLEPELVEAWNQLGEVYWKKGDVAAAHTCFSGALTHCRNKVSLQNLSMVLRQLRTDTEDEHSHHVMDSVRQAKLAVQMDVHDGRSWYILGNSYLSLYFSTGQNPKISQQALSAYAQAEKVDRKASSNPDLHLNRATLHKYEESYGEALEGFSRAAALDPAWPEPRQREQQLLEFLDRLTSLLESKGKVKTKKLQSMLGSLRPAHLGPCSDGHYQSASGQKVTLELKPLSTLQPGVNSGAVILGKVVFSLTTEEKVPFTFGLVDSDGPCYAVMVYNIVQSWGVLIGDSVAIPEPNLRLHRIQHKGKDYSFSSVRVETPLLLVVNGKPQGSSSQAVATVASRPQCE
Chain of UniProt Q96S44 (Q96S44 whole entry, looked up): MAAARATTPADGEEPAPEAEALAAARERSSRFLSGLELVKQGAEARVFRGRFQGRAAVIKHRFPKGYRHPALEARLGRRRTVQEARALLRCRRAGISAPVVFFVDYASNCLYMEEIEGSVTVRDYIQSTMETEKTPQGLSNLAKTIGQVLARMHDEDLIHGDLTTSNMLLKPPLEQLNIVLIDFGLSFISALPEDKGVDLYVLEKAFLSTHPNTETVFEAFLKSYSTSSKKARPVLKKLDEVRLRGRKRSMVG
Chain of UniProt Q13885 (Q13885 whole entry, looked up): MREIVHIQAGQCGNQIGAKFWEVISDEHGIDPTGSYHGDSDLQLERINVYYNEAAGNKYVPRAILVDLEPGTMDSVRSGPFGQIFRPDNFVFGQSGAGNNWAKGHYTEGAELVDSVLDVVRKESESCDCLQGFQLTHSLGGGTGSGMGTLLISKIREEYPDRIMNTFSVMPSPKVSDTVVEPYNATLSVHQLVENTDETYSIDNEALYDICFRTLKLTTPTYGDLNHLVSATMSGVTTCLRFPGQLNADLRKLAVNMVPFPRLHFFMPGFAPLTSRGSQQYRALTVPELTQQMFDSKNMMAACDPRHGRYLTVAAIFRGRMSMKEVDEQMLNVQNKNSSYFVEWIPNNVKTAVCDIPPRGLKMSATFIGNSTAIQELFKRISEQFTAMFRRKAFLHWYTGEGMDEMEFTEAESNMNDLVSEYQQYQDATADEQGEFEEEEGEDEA
Chain of UniProt O60701 (O60701 whole entry, looked up): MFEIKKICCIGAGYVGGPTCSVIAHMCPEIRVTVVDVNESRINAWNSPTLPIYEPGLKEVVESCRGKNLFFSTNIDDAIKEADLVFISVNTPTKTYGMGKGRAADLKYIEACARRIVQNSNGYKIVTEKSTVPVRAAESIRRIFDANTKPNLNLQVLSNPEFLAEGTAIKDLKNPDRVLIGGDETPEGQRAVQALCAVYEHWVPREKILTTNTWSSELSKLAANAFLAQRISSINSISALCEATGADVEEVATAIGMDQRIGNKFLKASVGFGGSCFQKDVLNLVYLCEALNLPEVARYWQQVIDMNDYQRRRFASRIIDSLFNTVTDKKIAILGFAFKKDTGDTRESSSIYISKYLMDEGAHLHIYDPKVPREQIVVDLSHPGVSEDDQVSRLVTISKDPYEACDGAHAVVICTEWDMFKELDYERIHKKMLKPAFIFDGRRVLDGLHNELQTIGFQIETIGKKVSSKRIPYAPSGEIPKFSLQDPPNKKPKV
Chain of UniProt Q5U3C3 (Q5U3C3 whole entry, looked up): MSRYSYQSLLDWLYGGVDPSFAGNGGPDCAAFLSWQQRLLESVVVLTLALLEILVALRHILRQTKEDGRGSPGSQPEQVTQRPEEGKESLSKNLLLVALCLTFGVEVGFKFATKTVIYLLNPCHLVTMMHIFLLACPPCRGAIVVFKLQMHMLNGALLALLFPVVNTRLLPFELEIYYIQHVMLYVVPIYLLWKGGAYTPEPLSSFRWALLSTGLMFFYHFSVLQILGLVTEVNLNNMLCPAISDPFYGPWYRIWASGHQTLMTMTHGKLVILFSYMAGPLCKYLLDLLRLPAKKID

| Target | log2 fold change [1] | log2 fold change [2] | log2 fold change [3] | log2 fold change [4] | log2 fold change [5] | log2 fold change [6] | log2 fold change [7] | log2 fold change [8] | log2 fold change [9] | log2 fold change [10] | log2 fold change [11] | log2 fold change [12] | log2 fold change [13] | log2 fold change [14] | log2 fold change [15] | log2 fold change [16] | log2 fold change [17] | log2 fold change [18] | log2 fold change [19] | log2 fold change [20] |
| --- | --- | --- | --- | --- | --- | --- | --- | --- | --- | --- | --- | --- | --- | --- | --- | --- | --- | --- | --- | --- |
| TPM3 (UniProt P06753) | 0.009 | -0.001 | -0.028 | 0.022 | 0.013 | -0.028 | 0.013 | -0.038 | -0.016 | -0.007 | -0.008 | 0.009 | -0.02 | 0.043 | 0.021 | 0.013 | 0.182 | -0.062 | -0.011 | -0.031 |
| TRIM33 isoform 2 (UniProt Q9UPN9) | 0.04 | 0.006 | 0.024 | 0.022 | -0.026 | 0.01 | 0 | -0.014 | 0.019 | 0.005 | -0.018 | -0.003 | 0.009 | -0.008 | -0.039 | 0.023 | -0.132 | 0.05 | 0.027 | 0.043 |
| TMEM164 (UniProt Q5U3C3) | 0.053 | -0.066 | -0.171 | -0.252 | -0.035 | -0.184 | -0.153 | 0.255 | 0.027 | -0.061 | 0.179 | 0.108 | 0.039 | 0.176 | 0.08 | -0.186 | -0.827 (active) | 0.262 | 0.062 | -0.084 |
| TP53RK (UniProt Q96S44) | 0.02 | -0.059 | 0.019 | -0.008 | 0.007 | -0.013 | -0.004 | 0 | -0.02 | -0.071 | -0.018 | 0.047 | 0 | -0.058 | -0.002 | 0.013 | 0.025 | -0.039 | -0.049 | -0.023 |
| TFIP11 (UniProt Q9UBB9) | 0.059 | 0.001 | 0.023 | 0.008 | -0.022 | 0 | -0.034 | 0.016 | 0.031 | -0.003 | 0.017 | 0.025 | -0.09 | -0.018 | -0.059 | 0.048 | -0.027 | -0.037 | 0.018 | 0.027 |
| TLK1 isoform 2 (UniProt Q9UKI8) | 0.017 | 0.094 | 0.053 | 0.01 | 0.012 | -0.002 | 0.038 | -0.013 | -0.037 | 0 | 0.001 | -0.003 | 0.06 | -0.048 | -0.078 | 0.01 | -0.092 | 0.072 | 0.014 | 0.393 (active) |
| TTC5 (UniProt Q8N0Z6) | 0.019 | 0.007 | 0.017 | 0.001 | 0.042 | -0.089 | -0.01 | 0.017 | 0.016 | -0.001 | 0.016 | 0.017 | -0.014 | -0.03 | -0.014 | 0.018 | -0.111 | 0.054 | 0.005 | 0.007 |
| TMPO (UniProt P42167) | -0.003 | 0.009 | 0.018 | -0.001 | -0.044 | 0.006 | 0.005 | -0.043 | -0.006 | -0.064 | 0.063 | 0.008 | 0.003 | -0.01 | 0.013 | 0.022 | 0.033 | -0.033 | 0.014 | -0.014 |
| TPST2 (UniProt O60704) | -0.098 | -0.036 | 0.006 | 0.019 | -0.08 | 0.039 | -0.06 | -0.039 | -0.036 | -0.08 | 0.053 | 0.009 | 0.097 | 0.075 | -0.024 | -0.011 | -0.851 (active) | 0.188 | 0.011 | 0.065 |
| THADA (UniProt Q6YHU6) | 0.011 | 0.006 | -0.009 | -0.029 | -0.016 | -0.01 | 0.012 | 0.028 | 0.03 | 0.013 | -0.006 | 0.007 | 0.038 | -0.028 | -0.037 | 0.019 | -0.029 | 0.02 | 0.029 | 0.037 |
| TUBA1C (UniProt Q9BQE3) | -0.001 | 0.017 | 0.007 | -0.043 | 0.032 | 0.015 | -0.035 | -0.012 | 0.043 | 0.009 | 0.036 | 0.026 | 0.013 | 0.009 | -0.059 | -0.029 | -0.082 | 0.022 | 0.054 | 0.044 |
| TTC12 isoform 2 (UniProt Q9H892) | -0.002 | -0.073 | 0.053 | 0.128 | -0.032 | -0.049 | -0.042 | 0.037 | -0.14 | -0.003 | 0.025 | 0.061 | 0.053 | -0.049 | 0.063 | -0.121 | -0.208 | 0.079 | 0.038 | -0.055 |
| UGDH (UniProt O60701) | 0.02 | 0.02 | 0.085 | -0.004 | -0.004 | 0.019 | 0.215 (active) | -0.037 | 0.058 | 0.031 | 0.008 | 0.017 | -0.003 | -0.062 | -0.045 | 0.011 | -0.028 | -0.021 | 0.187 | 0.003 |
| TOE1 (UniProt Q96GM8) | 0.011 | -0.001 | 0.007 | 0.003 | 0.008 | -0.061 | -0.023 | -0.02 | 0.014 | 0.011 | 0.052 | 0.018 | -0.053 | -0.051 | -0.031 | -0.042 | -0.022 | -0.005 | -0.029 | 0.007 |
| UBR4 (UniProt Q5T4S7) | -0.019 | -0.008 | 0.02 | -0.011 | -0.02 | 0.003 | 0.011 | 0.009 | 0.014 | 0.01 | -0.003 | 0.016 | 0.02 | -0.037 | -0.03 | 0.019 | -0.034 | -0.031 | 0.01 | 0.007 |
| TUBB2A (UniProt Q13885) | 0.005 | 0.014 | 0.032 | -0.005 | 0.027 | 0.02 | 0.001 | -0.011 | 0.032 | 0.001 | -0.001 | 0.016 | -0.013 | -0.007 | -0.049 | 0.003 | -0.032 | 0.002 | 0.011 | 0.017 |
